uPA surface inh = qHTS for Inhibitors of Cell Surface uPA Generation | cell surface uPA generation assay, qHTS | Potency, µM (top dose mostly 38.3 µM), most hits filed as inhibitors | actives 0.31% (n = 330,000) | AID 540303, 2011; active = well fitted inhibition curve with a large enough effect; inconclusive = small, poorly fitted or top-dose-only effect; inactive = no such curve, though single readings can be large or run the other way; tested in mouse RAW 264.7 cells; also: nearly all actives have a fitted effect of over 55% in size
VDR inhibitor = Inhibitors of the vitamin D receptor (VDR): qHTS. VDR-SRC2-3 peptide fluorescence polarization, 2 h. Potency, µM, hits mostly inhibitors. Vitamin D3 receptor (Homo sapiens), P11473. actives 0.93% (n = 400,000)
Target sequence (P11473 whole entry, looked up): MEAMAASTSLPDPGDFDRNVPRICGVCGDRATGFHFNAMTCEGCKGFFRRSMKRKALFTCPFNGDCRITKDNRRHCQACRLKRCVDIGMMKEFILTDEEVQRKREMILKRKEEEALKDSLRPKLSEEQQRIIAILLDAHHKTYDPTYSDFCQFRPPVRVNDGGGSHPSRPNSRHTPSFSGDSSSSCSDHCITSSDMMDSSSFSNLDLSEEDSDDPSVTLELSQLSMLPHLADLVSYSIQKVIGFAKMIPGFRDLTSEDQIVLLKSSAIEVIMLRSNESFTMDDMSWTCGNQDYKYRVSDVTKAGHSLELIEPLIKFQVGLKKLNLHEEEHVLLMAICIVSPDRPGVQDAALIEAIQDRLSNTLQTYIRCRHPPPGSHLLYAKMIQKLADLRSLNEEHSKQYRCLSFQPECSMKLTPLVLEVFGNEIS
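Two reagent solutions held at 4 deg C in the dark were dispensed, compounds pinned at 23 nl, and the mixture incubated 2 h at room temperature. Read-out: fluorescence polarization of VDR–SRC2-3 peptide binding.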
PLK1 PBD block = qHTS for Inhibitors of PLK1-PDB (polo-like kinase 1 - polo-box domain): Primary Screen; AID 720504, 2013; Plk1 PBD binding of FITC phosphopeptide, fluorescence polarization; actives 2.8% (n = 360,000); Serine/threonine-protein kinase PLK1 (Homo sapiens), P53350; Potency, µM, hits mostly inhibitors; also: series mostly up to about 57 µM; nearly all actives have a fitted effect of over 65% in size
PTAP TSG101 blk = qHTS Assay for Iinhibitors of HIV-1 Budding by Blocking the Interaction of PTAP/TSG101 | Potency, µM (highest dose often 115 µM), actives largely listed as inhibitors | Fluorescence polarization, FITC-PTAP peptide / Tsg101 binding | 340,000 tested, under 10 active | Tumor susceptibility gene 101 protein (Homo sapiens), Q99816; active = well fitted inhibition curve with a large enough effect in the main read-out, with a control signal flat, not every such curve was filed as active; inconclusive = small, poorly fitted or top-dose-only effect, or effect the other way, or a change in a side signal; inactive = no such curve, though single readings can be large or run the other way
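Fluorescence polarization binding of Tsg101 binding domain (10 uM final) to FITC-labeled PTAP peptide (50 nM final) in HEPES pH 7.5 buffer with NaCl, Tween 20, EDTA, TCEP. Compounds added before peptide; binding 20 min at RT.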
TSHR antag = Antagonists of the Thyroid Stimulating Hormone Receptor: HTS campaign; TSHR-expressing cells, TSH-stimulated cAMP HTRF, 2 h; stronger effect = lower value; Thyrotropin receptor (Homo sapiens), P16473; actives 0.2% (n = 330,000); activity change, negative = inhibition, % at 11.5 µM;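 active = activity change below a set negative limit, meaning inhibition stronger than a set level, cut at about -70% in these data; inconclusive = activity change between two set negative limits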
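Antagonism was scored as loss of TSH-driven cAMP in TSHR cells, stimulated with 4nM TSH (EC80) for 2 hours at 37 deg C and detected by homogeneous HTRF competition immunoassay.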
Numbers stand for hits; n = inactive; u = inconclusive; x = no result given. Sampled rows, rich in hits. Any-hit rate of the full collection: about 3.1%. Unless noted, calls follow the shape of the dose curve; as a rule, active = well fitted curve in the direction sought with a large enough effect; inconclusive = small, poorly fitted or top-dose-only effect, or another doubt; inactive = no such curve, though single readings can be large; an effect the other way counts as inactive or inconclusive.

SMILES	uPA surface inh	VDR inhibitor	PLK1 PBD block	PTAP TSG101 blk	TSHR antag
COc1ccc(CNC(=O)CSC(=S)N2CCCC2)cc1	n	n	n	n	n
O=C(COC(=O)C1CCCCC1)Nc1ccccc1OC(F)F	n	u	3µM	n	n
CCC1CN(C(=O)N2CCC(C(=O)Nc3ccccc3OC)CC2)c2ccccc2O1 (stereo not drawn)	n	u	27µM	n	n
Cn1c(=O)c2c(nc(N3CCCCC3)n2CC(O)COc2ccccc2)n(C)c1=O (stereo not drawn)	n	n	n	n	n
Cc1ccc(NC(=O)CCN2CCN(CCO)CC2)cc1C	x	n	x	x	x
Cc1c(CC(=O)NCCCC(=O)O)c(=O)oc2cc3c(cc12)CCC(C)(C)O3	n	u	27µM	n	n
CC(c1ccccc1)n1c(-c2ccc(C(C)(C)C)cc2)n[nH]c1=S (stereo not drawn)	n	n	n	n	n
CC1(C)CC(=O)C(C(c2cccc([N+](=O)[O-])c2)C2C(=O)CC(C)(C)CC2=O)C(=O)C1	n	u	n	n	n
COC(=O)C1=C(C(=O)OC)C(c2ccc(OC)c(OC)c2)c2sc(=O)[nH]c2S1 (stereo not drawn)	n	79µM	n	n	n
Clc1ccc(N=c2ssnc2Cl)nc1	n	5.62µM	0.947µM	n	n
Cc1ccc(CN2C(=O)c3ccccc3Sc3ccc(C(=O)OCc4ccco4)cc32)cc1	x	n	x	x	x
Cc1cc2oc(C(=O)Nc3c(C)n(C)n(-c4ccccc4)c3=O)cc(=O)c2cc1C	x	n	x	x	x
Cc1cc(O)c2c(c1)C(=O)[C@@]13Oc4c5c(c(O)c6c(O)cc(C)cc46)C(=O)C[C@H](O)[C@H]5[C@@H]1[C@@H](O)CC(=O)C3=C2O	n	n	3.4µM	n	x
CCC1CN(C(=O)NCc2ccccc2)c2ccccc2O1 (stereo not drawn)	n	n	n	n	-72
CCN(CC)c1ccc(NC(=O)c2ccccc2F)cc1S(=O)(=O)Nc1ccccc1OC	n	u	11µM	n	n
CC1Oc2ccccc2C=C1/C=N/Nc1ccc(C(=O)O)cc1 (stereo not drawn)	n	u	23.8µM	n	n
Cn1c(COc2ccc(Cl)cc2)nnc1SCC(=O)NC1CC1	n	n	n	n	n
Cc1ccc2c(c1)C(=O)C(=O)N2CC1COc2ccccc2O1 (stereo not drawn)	n	71µM	u	n	n
COc1ccc(N2C(=O)C(Cl)=C(Nc3c(C)n(C)n(-c4ccccc4)c3=O)C2=O)cc1	n	u	23.8µM	n	n
Oc1cccc(C(=S)N2CCN(Cc3ccccc3)CC2)c1	n	n	15µM	n	n
Cc1ccc(-n2nc(C)c3nc(CCC(=O)Nc4ccc(F)cc4)c(=O)n(C)c32)cc1	x	n	x	x	x
COc1ccccc1-c1nccc(Nc2ccc(F)cc2)n1	x	50.1µM	x	x	x
c1ccc(-c2ccc3c(c2)c2c4n3CCN=C4CCC2)cc1	x	n	29.9µM	n	n
COc1ccc(C(O)c2nc(/C=C/c3ccc(C(F)(F)F)cc3)cs2)cc1 (stereo not drawn)	x	x	n	x	x
CCCCn1nnnc1C(c1cc2ccccc2o1)N(CCC#N)Cc1ccccc1 (stereo not drawn)	x	x	n	x	x
SMILES	uPA surface inh	VDR inhibitor	PLK1 PBD block	PTAP TSG101 blk	TSHR antag
COc1ccc(N(C)S(=O)(=O)c2ccc3c(c2)n(C)c(=O)c(=O)n3C)cc1	x	n	x	x	x
O=C(COc1cccnc1[N+](=O)[O-])c1ccc(Cl)s1	n	50µM	15µM	n	n
O=C(O)c1cccc(-n2cccc2/C=N/O)c1	n	n	u	n	n
COc1cc(OC)c(N(C)C(=O)CCNC(=O)Cn2cnc3ccccc3c2=O)cc1Cl	n	n	n	n	n
c1ccc(OCc2nnc3sc(-c4cccs4)nn23)cc1	n	u	5.3µM	n	n
CCc1ccc(CN(C(=O)c2cc(=O)c3ccc(C)cc3o2)C2CCS(=O)(=O)C2)cc1 (stereo not drawn)	x	n	x	x	x
O=C(Nc1cccc(F)c1)N1CCCC2(CCN(C(=O)c3cnccn3)CC2)C1	x	n	x	x	x
COc1cccc(Cn2c(=O)c(-c3cccc(C#N)c3)nc3cnc(Nc4ccccc4)nc32)c1	x	n	x	x	x
OCc1ccccc1N=c1ssnc1Cl	x	x	x	x	n
NS(=O)(=O)c1cc(C(=O)OCC(=O)c2ccc3c(c2)OCCO3)ccc1Cl	u	n	29.9µM	n	n
CC1=C(C)CS(=O)N(c2ccc(S(N)(=O)=O)cc2)C1 (stereo not drawn)	n	7.94µM	1.5µM	n	n
c1cc(N2CCOCC2)ccc1-c1ccc2nncn2c1	x	x	n	x	x
N#C/C(=C/c1cccn1-c1cccc(C(=O)O)c1)c1ccc(Cl)cc1	x	u	30µM	n	n
CC(C)CCNC(=O)CSc1nc2ccccc2nc1Cc1ccccc1	x	n	x	x	x
CCCc1[nH]nc2c1C(c1ccc(OCCN3CCOCC3)c(OC)c1)C(C#N)=C(N)O2 (stereo not drawn)	n	n	n	n	n
C#CCNC(=O)C[C@@H]1C[C@@]2(C(=O)OCC)CCC=C2N(CCC2=CCCCC2)C1=O	x	x	n	x	x
O=C(c1cccc(Cl)c1)N1CCN(S(=O)(=O)c2ccc(Cl)s2)CC1	n	n	n	n	n
COc1ccc(NC(=O)CN(c2cc(C)cc(C)c2)S(=O)(=O)c2c(C)n[nH]c2C)cc1	n	89.1µM	29.9µM	n	n
Cc1ccc(NC(=S)N2CCN(C)CC2)c(C)c1	n	n	n	n	n
COC(=O)c1cc(=O)n(Cc2ccc(OC)c(OC)c2)c(=Nc2ccc(F)cc2)s1	4.47µM	n	n	n	n
COc1ccccc1NS(=O)(=O)c1cc(NC(=O)C(C)C)ccc1N1CCCCC1	n	79µM	12µM	n	n
Cc1ccc(NC(=S)Nc2ccc3cn[nH]c3c2)cc1C	n	n	n	n	n
COc1ccccc1CNC(=O)c1ccc(OCc2c(C)noc2C)c(OC)c1	n	n	n	n	x
COc1ccc(C2Nc3cccc4cccc(c34)N2)cc1Br	n	n	n	n	n
CSc1ccc(OC2CCCCC2NS(=O)(=O)c2ccccc2)cc1 (stereo not drawn)	n	n	23.8µM	n	n
SMILES	uPA surface inh	VDR inhibitor	PLK1 PBD block	PTAP TSG101 blk	TSHR antag
Fc1ccc(Nc2ccnc(-c3ccoc3)n2)cc1	x	25.1µM	x	x	x
Cc1cccc(-c2noc(CCCC(=O)NCC3CCCO3)n2)c1 (stereo not drawn)	n	n	n	n	n
O=C(CCCOc1ccc(Cl)cc1Cl)N/N=C/c1ccc(Cl)cc1	n	u	15µM	n	n
C=CCOc1ccc(-c2nc3c(c(=O)[nH]c(=O)n3CCCC)n2C)cc1OC	n	u	21.2µM	n	n
COc1cc(CNC(=O)c2cc(-c3ccc(F)cc3C)n[nH]2)cc(OC)c1	x	x	n	x	x
CCN(CC(=O)Nc1ccc(NC(C)=O)cc1)C(=O)c1cccc(N2C(=O)c3ccccc3C2=O)c1	n	n	n	n	x
CCCN(CC(=O)Nc1ccccc1OC)C(=O)C1CCCC1	n	n	n	n	n
CC(=C\c1ccccc1)/C=C1/SC(=S)N(C(C(=O)O)C(C)C)C1=O (stereo not drawn)	n	u	30µM	n	n
Cc1c(C2=CCN(S(=O)(=O)c3ccc(CC(C)C)cc3)CC2)c2ccccc2n1CC(=O)N1CCCC1	x	n	x	x	x

Screening results as filed in PubChem.
